Assay results from PubChem BioAssay AID1307 (SRMLSC, 2008).
Hit rate of the full screen: of about 1,200 compounds, fewer than 10 were called active.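 The calls were made as follows: active = inhibition reaching a set limit at one or more tested concentrations; inactive = inhibition under that limit at every dose.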 These entries were drawn from the full list. Entries with a potency or affinity are not part of this list.

experiment: RAM pathway signaling blockade in S. cerevisiae – dose response (AID 1307);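 also: 0% = DMSO vehicle wells and 100% = 10 µM 1-NA-PP1 control; higher inhibition means more yeast growth since RAM block rescues cells from 5-FOA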; settings: S. cerevisiae RAM network URA3 reporter, 5-FOA growth OD615, active compounds read high, yeast express analog-sensitive mutant Cbk1 kinase; at 100 µM unless noted

Max inhibition, inactive:
COc1ccc(C(=O)NNC(=O)C(Cc2ccc(O)cc2)NC(=O)c2ccccc2NC(=O)c2ccc(OC)cc2)cc1 (centres undefined) 3.19%
COC(=O)[C@H](Cc1ccccc1)NC(=O)[C@@]1(C)C[C@@H]1[C@@H](NC(=O)OCc1ccccc1)c1ccccc1 5.9%
O=C(CCC(=O)c1ccc(Oc2ccccc2)cc1)Nc1cccc(Cl)c1Cl 3.23% [at 25 µM]
COc1cccc(/C=C(/C(=O)OCC(=O)NC2CCCC(C)C2C)c2ccccc2)c1 (centres undefined) 7.65% [at 50 µM]
Cc1ccc(C(=O)C(OC(=O)CCC(=O)Nc2cccc(C)c2)c2ccccc2)cc1 (centres undefined) 5.19%
CCOC(=O)c1ccc(COC(=O)c2ccc3c(c2)-c2ccccc2C3=O)cc1 5.23% [at 25 µM]
CCOC(=O)C1CCN(S(=O)(=O)C(F)(F)c2nc3ccccc3s2)CC1 2.1% [at 0.391 µM]
Clc1ccc(-c2nnc(CSc3nnc(-c4cccs4)o3)o2)cc1 2.52% [at 3.125 µM]
CCSC1=N/C(=C/c2ccsc2)C(=O)N1c1ccccc1 3.18%
CCCNC(=O)c1ccccc1NC(=O)c1ccc(CSc2ccccc2)cc1 5.46% [at 50 µM]
Cc1ccc(C2=NN(Cc3nnc(-c4ccccc4)o3)C(=O)SC2)cc1 3.29%
O=C(NCc1ccccc1)c1ccc(S(=O)(=O)N2CCCc3ccccc32)cc1 2.24%
O=[N+]([O-])c1ccc(N/N=C/c2sc(N3CCOCC3)nc2-c2ccccc2)c(S(=O)(=O)Nc2ccc(Cl)cc2)c1 8.74%
CN(C)S(=O)(=O)c1ccc2[nH]cc(/C=C/c3nc4ccccc4c(=O)n3-c3ccccc3)c2c1 10.9%
CN(C)c1nc(SCCOC(=O)COc2ccc(Cl)cc2Cl)nc(N(C)C)n1 1.44% [at 0.782 µM]
O=C(c1cccs1)n1nc(-c2ccc(Cl)cc2)nc1NCc1ccco1 2.48%
O=C(C(Sc1ccccc1)c1ccccc1)N1CCN(c2ccccc2)CC1 (centres undefined) 2.99% [at 3.125 µM]
CCOC(=O)c1c(NC(=S)Nc2ccc(OC)cc2)sc2c1CCCCC2 3.37% [at 1.563 µM]
O=C(/C=C/c1ccc(-c2ccccc2)o1)c1ccccc1 5.06%
O=C(Cn1cc(C(=O)c2ccco2)c2ccccc21)NC1CCCCC1 3.76% [at 0.391 µM]
O=C1CCC(/C=C/c2ccccc2)=NN1Cc1ccc(Cl)c(Cl)c1 3.06%
C=CCO/N=C(/C)c1c(O)c(CC)c(-c2ccccc2)n(-c2ccccc2)c1=O 2.56% [at 0.391 µM]
CCOC(=O)c1cccc(NC(=O)CSc2nnc(COc3ccccc3C)o2)c1 2.04% [at 50 µM]
Cc1c(NC(=S)NC(=O)Cc2ccccc2)cccc1C(=O)O 2.43% [at 0.196 µM]
COc1cc(NC(=O)c2ccc3c(c2)OCO3)c2ncccc2c1 4.22%
C/C(=N\OC(=O)c1ccc(OC(C)C)cc1)c1ccc(C)c(C)c1 3.12%
Cc1ccc(N(CCCCN2C(=O)c3ccccc3C2=O)C(=O)c2cccs2)cc1 4.25%
Cc1ccc(S(=O)(=O)N2c3cc(C)ccc3OCC2C(C)(C)C)cc1 (centres undefined) 3.04%
COc1ccc(C(=O)COC(=O)C(CCSC)NS(=O)(=O)c2ccc(Cl)cc2)cc1 (centres undefined) 2.78% [at 25 µM]
COCCn1c(=NC(=O)c2sc3ccccc3c2Cl)sc2cc(S(N)(=O)=O)ccc21 4.98% [at 50 µM]
CCOc1ccc(/C=C2/SC(=S)N(C(C(=O)O)c3ccccc3)C2=O)cc1OCC (centres undefined) 3.65%
Cc1ccc(-n2c(SCC(=O)N3CCCc4ccccc43)nnc2-c2cccnc2)c(C)c1 3.12% [at 50 µM]
O=C(O)c1cc(Sc2ccc(Br)cc2)nc2ccccc12 4.44% [at 50 µM]
CCCCc1ccc(N=N/C(C(=O)Nc2ccccc2OC)=C(/C)O)cc1 4.87% [at 50 µM]
O=C(COC(=O)CCN1C(=O)/C(=C\C=C\c2ccccc2)SC1=S)Nc1ccc(Br)cc1 9.41%
O=C(Nc1ccn(Cc2cccc3ccccc23)n1)c1cccnc1 3.63%
CCN(CC)S(=O)(=O)c1cccc(-c2nnc(SCCCC(=O)c3ccccc3)o2)c1 3.65%
O/N=C/c1cc(Br)ccc1OCc1cccc(F)c1 1.58% [at 0.196 µM]
COC(=O)c1scc(C)c1N/N=C(\C)c1ccc(F)cc1F 8.43%
CCCc1nn(C)c(C(=O)Nc2ccc(C(C)(C)C)cc2)c1Cl 3.4%
CCCCOn1c(C)c(C(=O)OCC)c2c3no[n+]([O-])c3ccc21 2.31%
O=C(NCc1ccc2c(c1)OCO2)c1cc(-c2ccccn2)nc2ccccc12 4.19% [at 3.125 µM]
CC(C)(CNC(=S)NCCc1ccccc1)CNC(=S)NCCc1ccccc1 4.96%
CCOC(=O)C(C)Sc1cc(CS(=O)(=O)c2ccccc2)nc(-c2ccccc2)n1 (centres undefined) 5.53%
CCN(CC)S(=O)(=O)c1cc(NS(=O)(=O)c2c(Cl)cccc2Cl)ccc1C 3.03% [at 50 µM]
Cc1ccccc1-c1nnn(CC(=O)Nc2ccc3c(c2)OCCO3)n1 4.6%
O=C(O)CCN1C(=O)/C(=C/c2cn(-c3ccccc3)nc2-c2cccs2)SC1=S 5.53%
COc1ccc(C(=O)/C=C/c2ccc(OC)c(COc3ccc(F)cc3)c2)cc1 5.41%
CC(CCc1ccccc1)NC(=O)CNC(=S)N(Cc1cccs1)C1CCCC1 (centres undefined) 3.28%
COc1ccc(-c2ccc(-c3noc(-c4cccc(OC)c4)n3)c(OC)n2)cc1 4.12%
CC1(C)CC(C(CCN(Cc2ccccc2)C(=O)c2ccco2)c2ccc(F)cc2)CCO1 (centres undefined) 4.56% [at 50 µM]
C=C(C)COc1ccc(-c2[nH]ncc2Oc2ccccc2OCC)c(O)c1 3.4%
CCOC(=O)c1sc(-c2ccccc2)cc1NC(=O)c1ccc(S(=O)(=O)N(CCOC)CCOC)cc1 1.69% [at 12.5 µM]
O=C1Nc2ccccc2/C1=N\N=C\C1=C(N2CCOCC2)C(=C\c2ccccc2)/CC1 19.6%
O=S(=O)(Nc1nc2ccccc2nc1Nc1ccc2c(c1)OCCO2)c1cccs1 5.19%
Cc1cc(C)c(C)c(S(=O)(=O)N2CCC(C(=O)OCC(=O)N3c4ccccc4NC(=O)C3(C)C)CC2)c1C 4.49%
CCOC(=O)c1ccc(NC(=O)Nc2ccc3c4c(cccc24)C(=O)N3CC)cc1 3.19%
CC(C)c1ccc(CNc2cc(N3CCCC3)ccc2[N+](=O)[O-])cc1 5.27%
CCCCc1ccc(-c2csc(/C(C#N)=C\c3ccc(C)o3)n2)cc1 5.43%
O=C(CN(Cc1cccs1)C(=O)CSc1nnc(COc2ccccc2)o1)NC1CCCC1 3.76%
COc1ccc(/C=C2\SC(=O)N(CCC(=O)Nc3ccccc3)C2=O)cc1OC 3.41%
Cc1cc2c(C)ccc(C)c2nc1SCC(=O)c1cccs1 5.59% [at 25 µM]
COc1ccc(O[C@H]2C=C[C@@H](c3ccccc3)O[C@@H]2CO/N=C(\C)CCC(=O)OC[C@H]2O[C@H](c3ccccc3)C=C[C@@H]2Oc2ccc(OC)cc2)cc1 6.56%
Cc1ccc(S(=O)(=O)N2CCC(=O)N(C(COCc3cccc(C(F)(F)F)c3)C(C)C)CC2)cc1 (centres undefined) 2.65% [at 0.782 µM]
CCOC(=O)c1c(NC(=O)CSc2nnc(-c3ccco3)o2)sc(C)c1C 4.63% [at 0.391 µM]
CCOC(=O)c1cc(C(C)C)sc1NC(=O)COC(=O)CCS(=O)(=O)c1ccccc1 3.24% [at 50 µM]
Cc1c(N=Nc2ccc(N(C)C)cc2)c(=O)n(-c2ccccc2)n1C 20.4%
COc1ccc(N(CC(=O)NCCSCc2ccco2)S(=O)(=O)c2ccc(C)cc2)cc1 4.74% [at 50 µM]
Cc1ccc(N=C(NOCc2ccc(Cl)cc2Cl)c2nonc2N)c(C)c1 5.27%
CCOC(=O)c1sc(NC(=O)CSc2nnc(-c3ccc(OC)cc3)n2CCOC)nc1C 1.33% [at 0.782 µM]
CCC(=O)NC(=S)Nc1ccc(NC(=S)NC(=O)c2ccccc2)cc1 5.34% [at 50 µM]
O=C(CSc1nnc(-c2ccccc2Br)o1)N1CCc2ccccc2C1 2.54%
N#Cc1ccsc1NC(=O)COC(=O)CCCSc1nc2ccccc2s1 2.77% [at 50 µM]
O=C(/C=C/c1cccc([N+](=O)[O-])c1)NCCSCc1ccccc1Cl 1.79% [at 6.25 µM]
Clc1ccc(CSc2nnc(/C=C/c3ccccc3)o2)cc1 2.78% [at 25 µM]
CCSc1ccc(-c2nn(-c3ccccc3)cc2/C=C(/C#N)C(=O)NCCCOC)cc1 13%
CCOC(=O)c1c(-c2cccs2)csc1NC(=O)COC(=O)c1c(C)noc1C 4.68%
Cc1ccc(NC2=Nc3ccccc3N3C2=Nc2c(c(C)nn2-c2ccccc2)C3c2ccc(O)c(O)c2)cc1 (centres undefined) 6.97%
COc1ccc(C(=O)CSc2nc(C(C)(C)C)nc3ccccc23)cc1 2.25% [at 1.563 µM]
